Screening results (PubChem BioAssay)
In the library only some 2.5% were active in any assay of this set; here they are far more common.
RAD52 inh: RAD52 DNA annealing inhibitors, primary screen, biochemical, FRET, single point, set 2; DNA repair protein RAD52 homolog (Homo sapiens), P43351; recombinant RAD52 DNA annealing, FRET fluorescence; inhibition, % at 18.7 µM; 0.46% of 360,000 active;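 active means every replicate showing at least 50% inhibition; inconclusive means mean inhibition at least 50% but not in every replicate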
AF4-AF9 inh: inhibitors of AF4 peptide binding to AF9, primary screen, biochemical, AlphaScreen, biotin-AF4 peptide, FLAG-AF9, single point. Protein AF-9 (Homo sapiens), P42568. inhibition, % at 10 µM. 0.47% of 350,000 active. AID 651704, 2012;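 active means every replicate reaching a set inhibition limit, whatever the replicate mean, cut at about 25% in these data; inconclusive means mean inhibition reaches that limit but some replicates miss it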;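 further: 0% = plate neutral control median and 100% = total signal loss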
Casp6 inh: human caspase-6 inhibitors, primary screen, biochemical, VEID-R110 fluorescence, single point, set 2. purified caspase-6, Z-VEID-R110 cleavage fluorescence. inhibition, % at 12.5 µM. 0.53% of 350,000 active. AID 686996, 2013;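 active means mean inhibition across replicates at least about 35%, with every replicate also reaching that limit, limit read from the data; inconclusive means only one of the two criteria met; inactive means neither criterion met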;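 further: 0% = median of neutral control wells and 100% = no fluorescence left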
Target sequence (P55212 24-179 limits assumed): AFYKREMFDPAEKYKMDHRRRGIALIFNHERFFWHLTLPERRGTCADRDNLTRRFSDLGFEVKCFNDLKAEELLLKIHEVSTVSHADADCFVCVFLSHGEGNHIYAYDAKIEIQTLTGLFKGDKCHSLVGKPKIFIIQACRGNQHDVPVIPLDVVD
Target sequence (P55212 194-293 limits assumed): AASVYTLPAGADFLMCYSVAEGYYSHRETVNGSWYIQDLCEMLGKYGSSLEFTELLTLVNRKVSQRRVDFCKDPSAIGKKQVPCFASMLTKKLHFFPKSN
NSD2 HMT inh: NSD2 histone methyltransferase inhibitors, primary screen, biochemical, AlphaScreen, single concentration, set 2 | Histone-lysine N-methyltransferase NSD2 (Homo sapiens), O96028 | inhibition, % at 12.5 µM | NSD2 peptide methylation, 120 min | 0.54% of 310,000 active; in the data active means inhibition above about 50%
Ecoli rRNA inh: reduced GFP signal of wild-type E. coli, primary screen, bacterial rRNA inhibitor project, GFP/RFP fluorescence, OD600, single point; E. coli WT GFP vs humanized-ribosome RFP mutants, 24 h; active compounds read low; DMSO median 0, no signal -100; GFP signal change (wild-type ribosome), % (test concentration not listed); 1.6% of 350,000 active; AID 720706, 2013;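 active means significant combined selectivity score with lowered wild-type GFP, culture density cut under 30%, mutant RFP and density less affected; inactive means any of these conditions unmet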
AID977621: growth inhibition of wild-type GFP E. coli, dose response, H69 mutant RFP, cherry-pick | 1,900 tested, under 10 active | shares compounds with Ecoli rRNA inh | E. coli wild-type GFP strain growth, fluorescence, 24 h | activity change, negative = inhibition at 50 µM;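 active means Wild-type ribosome reporter drop at least double the humanized mutant ribosome reporter drop, growth loss under a set limit; inconclusive means no clear call, values can overlap the other calls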;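 further: wild-type GFP and H69 mutant RFP strains grown together 50/50 in each well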
AID977628: E. coli growth inhibition, wild-type GFP versus h24 humanized RFP strain, dose response, h24 mutant RFP vs wild-type GFP, cherry-pick; E. coli WT GFP strain growth, fluorescence, 24 h; shares compounds with Ecoli rRNA inh; AID 977628, 2014; activity change, negative = inhibition at 50 µM; 1,900 tested, under 10 active;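 active means compound lowering the normal-ribosome reporter at least twice as much as the humanized-ribosome reporter, growth loss under a set limit; inconclusive means no clear call, values can overlap the other calls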;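 further: wild-type GFP and h24 humanized RFP strains co-cultured 1 to 1 per well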
* marks the source's active call; other numbers are inactive results; ? = inconclusive; . = not tested or not shown.

SMILES | RAD52 inh | AF4-AF9 inh | Casp6 inh | NSD2 HMT inh | Ecoli rRNA inh | AID977621 | AID977628
C[C@H]1CN([C@@H](C)CO)S(=O)(=O)c2ccc(C#Cc3ccc(F)cc3)cc2O[C@@H]1CN(C)C(=O)c1ccccn1 | 1 | 2 | -4 | . | -44 | . | .
Cc1cc(C(=O)COC(=O)c2ccc(F)cc2)c(C)n1C | -1 | -12 | 1 | -2 | 3 | . | .
O=C(NC1CCCC1)[C@H]1[C@H](CO)[C@H]2Cn3c(ccc(-c4ccccc4)c3=O)[C@@H]1N2CC1CC1 | -26 | -1 | 1 | . | -4 | . | .
O=C(OCC1COc2ccccc2O1)c1ccccc1F (centres undefined) | 1 | 2 | 6 | -4 | -20* | -0.3 | -2.7
Cc1ccc(-n2nnnc2CNC(=O)c2ccc([N+](=O)[O-])o2)cc1C | -9 | -20 | 4 | 0 | -20* | ? | 0.065
C[C@@H]1CN([C@H](C)CO)C(=O)c2cccc(NC(=O)C3CCOCC3)c2O[C@H]1CN(C)Cc1ccc(C(=O)O)cc1 | 3 | 2 | 4 | . | 2 | . | .
COc1ccc(S(=O)(=O)N2CCOc3ccccc32)cc1 | -7 | -1 | -1 | -1 | -22* | 0.4 | -17
COc1ccccc1N1CCN(C(=S)Nc2ccc3nc(N4CCOCC4)cc(C)c3c2)CC1 | . | . | . | 2 | . | . | .
NC(=O)c1cc(NC(=O)c2cc(Br)c(Br)s2)cc(C(N)=O)c1 | -28 | 1 | 2 | -4 | -24* | . | ?
Brc1ccc(Nc2ncnc3[nH]ncc23)cc1 | -17 | 2 | -1 | -2 | -20* | -12 | .
Cc1ccc(NC(=O)CCCSc2ccccc2)cc1S(=O)(=O)N1CCOCC1 | -20 | -1 | 0 | -1 | -24* | -19 | .
CC1C=Cc2ccccc2N1C(=O)c1ccccc1 (centres undefined) | -10 | 6 | -1 | 3 | -32* | 2.5 | .
CC(=O)N1CC[C@@H]2[C@@H](CO)N(C)c3ccc(-c4cccc(F)c4)cc3[C@@H]21 | -1 | 0 | -1 | . | 3 | . | .
O=C(NCc1ccc2c(c1)OCO2)[C@@H]1[C@@H](CO)[C@@H]2Cn3c(cccc3=O)[C@H]1N2Cc1cncnc1 | -1 | 6 | 0 | . | -1 | . | .
O=C(NC1CCCCC1)N1CC2(C1)[C@H](c1ccccc1)[C@H](CO)N2CC1CC1 | -12 | -2 | -1 | . | -1 | . | .
COc1ccc(SC2=C[C@@]3(O)CC[C@@H](O)[C@@](Sc4ccc(OC)cc4)(C2=O)[C@H]3O)cc1 | -4 | 0 | 1 | . | 1 | . | .
Cc1ccc2c(c1)c1c(n2CC(O)CN2CCCCC2C)CCCC1 (centres undefined) | -24 | 12 | -3 | 13 | -12 | . | .
COc1ccccc1CNc1nc(NCc2ccc(C(C)C)cc2)c2sccc2n1 | -11 | 4 | -3 | -1 | 4 | . | .
Cc1cc(-c2ccc(C)c(S(=O)(=O)NCC3CCN(Cc4ccccc4F)CC3)c2)on1 | -30 | 3 | -6 | 1 | -16* | -9 | -6.6
CC1CCCCN1C(=O)C1CCCN(S(=O)(=O)c2cccc3nsnc23)C1 (centres undefined) | -8 | -2 | 0 | 1 | -20* | -7.1 | ?
CC(=O)c1c(N2CCOCC2)nc2ccc(Cl)cc2c1-c1ccccc1 | -11 | . | 1 | -1 | -19* | 0.093 | .
C[C@@H]1CN([C@H](C)CO)C(=O)c2cc(C3=CCCC3)cnc2O[C@H]1CN(C)C(=O)C1CCOCC1 | -5 | -2 | -3 | . | 1 | . | .
CN1C(=O)c2cc(NC(=O)C3CCC3)ccc2OC[C@H]2O[C@H](CC(=O)NCCc3ccncc3)CC[C@H]21 | 7 | 1 | -8 | . | 2 | . | .
